Assay [1] in a line: P. berghei load reduction in hepatocytes – cell-based, HepG2, luciferase luminescence, HepG2 viability, primary screen (AID 624349; in the data active = parasite load remaining mostly below about 12%, no sharp cut-off; inactive = mostly above about 10%;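 note: 100% = mean of DMSO negative control wells on the same plate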). As to conditions: P. berghei liver stage in HepG2, luciferase luminescence, concentration not given here; parasite load remaining: stronger effect = lower value; viability: measured here: HepG2 viability without parasites.
Assay [2] is described as follows: signal quenchers or enhancers, Cy5 substrate/SSB – biochemical, NIH Clinical Collection, E. coli SSB, artefact control for HCV NS3 helicase inhibitor project (AID 743268; call rule not given here). As to conditions: Cy5-oligo bound E. coli SSB, fluorescence interference.
The test system of assay [3] is Hepatitis C virus NS3 helicase. Briefly: blockers of NS3h binding to DNA – biochemical, fluorescence polarization, NIH Clinical Collection, primary screen (AID 743270; call rule not given here). Particulars: NS3 helicase binding to Cy5-dT15 DNA, stronger effect = higher value, concentration not given here. (In general: In fluorescence polarisation assays a small probe gives low polarisation when free and higher when bound to something large.)

The target of assay [4] is Single-stranded DNA-binding protein (Escherichia coli (strain K12)) (UniProt P0AGE0). Briefly: SSB-ssDNA binding inhibitors – biochemical, fluorescence polarization, NIH Clinical Collection, counter-screen for HCV NS3 helicase inhibitor project (AID 743271; in the data active = inhibition above about 28%). Particulars: E. coli SSB-DNA binding, stronger effect = higher value, concentration not given here.
Assay [5] in a line: compounds distorting NS3 helicase fluorescence signal – biochemical, NIH Clinical Collection, artefact control for HCV NS3 helicase inhibitor project (AID 743272; call rule not given here;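 note: HCV NS3 helicase with a Cy5 labelled single stranded DNA probe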). Particulars: fluorescence interference counterscreen, HCV NS3 helicase assay; stronger effect = lower value.
Assay [6] relates to Neuropilin-2 / VEGF-C interaction (human). Nature of the assay: small molecules blocking Neuropilin-2/VEGF-C interaction – biochemical, microplate binding format, z-score (AID 743281; call rule not given here). As to conditions: microplate NRP2/VEGF-C binding assay; stronger effect = lower value.
Assay [7] in a line: modulation of C. elegans fzo-1 (AID 1259413; call rule not given here;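 note: fzo-1 mutant C. elegans worms in liquid wells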). Particulars: C. elegans fzo-1 modulator screen, mean read-out; stronger effect = higher value.
Assay [8] is described as follows: viability loss with induced miR-34 in A549 – imaging, A549 dox-inducible miR-34, nuclei and caspase counts, primary screen (AID 1347080;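 active = compounds whose cell count with miR-34 switched on is under 0.7 times the count with it off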). As to conditions: A549 miR-34 inducible, Hoechst nuclei count, 48 h.
Assay [9] in a line: galactose survival enhancers in mitochondrial complex I cybrids – cell-based, galactose medium, ATP luminescence, primary screen (AID 1645843;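 active = z-score of at least 1.8 in each of two replicates, scored against plate mean and spread of sample wells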;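 note: positive z means more ATP and so rescue of galactose-driven cybrid death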). As to conditions: complex I mutant cybrid cells, 72 h, stronger effect = higher value.
The next assay concerns F380Y. Nature of the assay: BK channel mutant inhibitors and activators – cell-based, U2OS BacMam, thallium flux, beta subunits, selectivity assay, profiling panel (AID 1259406).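 Note: initial slope of Thallos dye fluorescence rise after thallium is added; log ratio against the mean of 0.3% DMSO vehicle wells on the same plate.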 Particulars: U2OS BacMam BK variants, at 30 µM.
For another assay, the system named is F380Y/beta1. Described as above. Particulars: U2OS BacMam BK variants, at 30 µM.
In a further assay the test system is F380Y/beta2Delta. The description is as above. Particulars: U2OS BacMam BK variants, at 30 µM.
In a further assay the test system is F380Y/beta4. The assay is described as above. Particulars: U2OS BacMam BK variants, at 30 µM.
The target of assay [10] is Calcium-activated potassium channel subunit alpha-1 (Homo sapiens) + Leucine-rich repeat-containing protein 26 (Homo sapiens) (UniProt Q12791+Q2I0M4). The description is as above. Particulars: U2OS BacMam BK variants, F380Y/Slo1WT/gamma1, at 30 µM.
Chain of Calcium-activated potassium channel subunit alpha-1 (Homo sapiens) + Leucine-rich repeat-containing protein 26 (Homo sapiens) (Q2I0M4 whole entry, looked up, one chain of several): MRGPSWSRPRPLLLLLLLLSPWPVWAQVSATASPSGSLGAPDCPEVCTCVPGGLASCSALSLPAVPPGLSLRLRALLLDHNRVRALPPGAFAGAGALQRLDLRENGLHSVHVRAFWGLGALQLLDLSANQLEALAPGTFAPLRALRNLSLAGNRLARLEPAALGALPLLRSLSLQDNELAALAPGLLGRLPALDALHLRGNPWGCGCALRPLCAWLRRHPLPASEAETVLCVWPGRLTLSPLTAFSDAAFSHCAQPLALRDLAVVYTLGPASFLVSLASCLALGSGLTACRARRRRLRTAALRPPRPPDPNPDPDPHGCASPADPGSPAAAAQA
Another assay relates to R275C. Described as above. Particulars: U2OS BacMam BK variants, at 30 µM.
In the next assay the test system is R275C/beta1. The assay is described as above. As to conditions: U2OS BacMam BK variants, at 30 µM.
Another assay relates to R275C/beta2Delta. The description is as above. As to conditions: U2OS BacMam BK variants, at 30 µM.
The subject of another assay is R275C/beta4. Described as above. Particulars: U2OS BacMam BK variants, at 30 µM.
The test system of the next assay is R275C/Slo1WT/beta2. The assay is described as above. As to conditions: U2OS BacMam BK variants, at 30 µM.

Calls of active or inactive are those of the source.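 Rule for the calls, unless noted: active = thallium flux through the channel raised or lowered by more than 3 SD from vehicle-only wells, actives on both sides; inactive = the rest.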

One may read the viability as a per cent measure of how many cells are alive, often set against a control. One may read the inhibition as the relative decrease from the control value, in per cent. `CCC(C)(C)N=C(NC#N)Nc1cccnc1`: the parasite load remaining in assay [1] was 49.6% (inactive). This molecule displayed a viability in [1] of 69.3%. For the same molecule, the fluorescence ratio in [2] was 0.95 (inactive); in assay [5] it was 0.92 (inactive). The figures for the inhibition in assay [3] and in assay [4] were -2.84% (inactive) and -3.54% (inactive), respectively. Besides, the z-score in [6] was -0.415 (inactive); in assay [9], 0.04 (inactive). Also, the mean signal in [7] was 201 (inactive). Further, the fold change in assay [8] (stronger effect = lower value, cell number ratio, induced over uninduced) is 0.909 (inactive); in assay [8] (measured here: relative caspase fold change +Dox/-Dox), 1.24. Besides, the cell count in [8] (measured here: total cells with miR-34 induction, stronger effect = lower value) was determined as 9920; in assay [8] (measured here: total cells without miR-34 induction), 10900. Moreover, the log fold change Tl+ flux with F380Y was 0.00312 (inactive); in the assay on F380Y/beta1, 0.00744 (inactive); in the assay on F380Y/beta2Delta, 0.00568 (inactive); in the assay on F380Y/beta4, 0.0162 (inactive); in assay [10] it was 0.00265 (inactive); in the assay with R275C, -0.0443 (inactive). The log fold change Tl+ flux in the assay on R275C/beta1 is -0.0211 (inactive); in the assay with R275C/beta2Delta, -0.00288 (inactive); in the assay on R275C/beta4 it was 0.0126 (inactive); in the assay on R275C/Slo1WT/beta2, -0.00574 (inactive).

On to `Nc1ncnc2c1ncn2[C@@H]1O[C@H](CO)C[C@@H]1O`, for which the parasite load remaining in [1] was 137% (inactive). The molecule further returned a viability in assay [1] of 93.2%. The fluorescence ratio in assay [2] was 0.96 (inactive); in assay [5], 0.87 (inactive). Besides, the inhibition in [3] is -2.77% (inactive); in assay [4] it was 2.21% (inactive). In addition, the z-score in assay [6] is -0.398 (inactive). Also, the mean signal in assay [7] is 230 (inactive). Also, the log fold change Tl+ flux was 0.0402 (inactive) in the assay on F380Y; 0.0107 (inactive) in the assay on F380Y/beta1; -0.0103 (inactive) with F380Y/beta2Delta; 0.0334 (inactive) in the assay on F380Y/beta4; 0.00963 (inactive) in assay [10]; -0.0453 (inactive) in the assay on R275C. The log fold change Tl+ flux in the assay on R275C/beta1 was -0.0213 (inactive); in the assay on R275C/beta2Delta it was 0.0189 (inactive); in the assay on R275C/beta4, -0.00206 (inactive); with R275C/Slo1WT/beta2 it was 0.0268 (inactive).

Regarding `CC1(C)C[C@@H]1C(=O)N/C(=C\CCCCSC[C@H](N)C(=O)O)C(=O)O`, the parasite load remaining in assay [1] is 86.6% (inactive). For the same molecule, the viability in assay [1] is 71.9%. Besides, the fluorescence ratio is 1.03 (inactive) in assay [2] and 1.01 (inactive) in assay [5]. Moreover, the inhibition in [3] was 0.4% (inactive); in assay [4], -0.1% (inactive). For the same molecule, the z-score in [6] is -0.458 (inactive). For the same molecule, the mean signal in assay [7] is 226 (inactive). Also, the log fold change Tl+ flux in the assay with F380Y is 0.00013 (inactive); in the assay on F380Y/beta1, 0.0415 (inactive); in the assay with F380Y/beta2Delta, 0.0097 (inactive); with F380Y/beta4, -0.0167 (inactive); in assay [10] it was -0.0144 (inactive); in the assay on R275C, -0.0675 (inactive). Besides, the log fold change Tl+ flux with R275C/beta1 is 0.00997 (inactive); with R275C/beta2Delta, 0.0368 (inactive); in the assay with R275C/beta4, 0.0142 (inactive); in the assay with R275C/Slo1WT/beta2, 0.00806 (inactive).

Values taken from PubChem BioAssay.
